HIF-2a inh: inhibitors of HIF-2a; 786-0 RCC cells HIF-2a reporter, luciferase luminescence, overnight; inhibition, % at 18.8 µM; 0.72% of 360,000 active;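 active = inhibition of the luminescence signal of 40% or more relative to plate controls, in a single-dose primary screen at 18.75 µM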
KKLEB tox: reduces viability of KKLEB cystic fibrosis airway cells | KKLEB CF airway cells viability, ATPlite luminescence, overnight; hits give low values; cells stimulated with P. aeruginosa culture filtrate | activity change (cytotoxicity), % at 5 µM | 0.36% of 360,000 active | AID 602141;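 active = corrected activity change at or below -50% at 5 µM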
LMP1 NFkB inh: Epstein-Barr LMP1 NF-kappaB reporter inhibition. LMP1-induced NF-kappaB luciferase reporter cells, luminescence. inhibition, % at 12.5 µM. 0.69% of 350,000 active. AID 504558; in the data active = inhibition above about 41%; inconclusive = no clear call, values can overlap the other calls;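 note: 0% = neutral control wells and 100% = reference inhibitor control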
CF NFkB inh: blocks PAF-induced NF-kB reporter in cystic fibrosis cells. KKLEB NF-kB-GFP reporter, GFP fluorescence overnight. inhibition, % at 5 µM. 0.86% of 360,000 active;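 active = at least 50% inhibition at 5 µM, scaled per plate between neutral and stimulator controls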;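 note: PAF is a Pseudomonas aeruginosa culture filtrate used as stimulus; plate controls were PAF-stimulated DMSO wells for no effect and unstimulated DMSO wells for full effect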
Peg3 promoter: inhibitors of Peg3 promoter. 1.7% of 360,000 active. inhibition, % at 20 µM. HeLa PEG-Prom luciferase reporter, luminescence, overnight;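 active = inhibition of at least 50% at 20 µM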
Shn3 3UTR inh: reduces Shn3 3'UTR luciferase signal in osteoblasts. inhibition, % at 12.5 µM. AID 588674. 0.52% of 360,000 active. Clone20 osteoblast Shn3 3'UTR firefly luciferase, 24 h;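 active = mean inhibition of at least 75% with every replicate also reaching 75%; inconclusive = mean inhibition at least 75% but some replicate below; inactive = mean inhibition below 75%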;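 note: 0% = median of neutral control wells and 100% = pilot-screen positive control compound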
CF NFkB inh conf: confirmation of cystic fibrosis induced NF-kB inhibitors. shares compounds with CF NFkB inh. KKLEB CF airway cells, PAF-induced NF-kB-GFP fluorescence, overnight. inhibition, % at 5 µM. 64% of 1,300 active. AID 602472; in the data active = inhibition above about 40%;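 note: stimulus PAF is a Pseudomonas aeruginosa filtrate and not platelet activating factor; plate controls were DMSO wells with stimulus for no effect and unstimulated DMSO wells for full effect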
* hit, by the source's call; ? = inconclusive; / = no result given. Only some compounds are listed: those with a hit (about 2.9% of all), similar ones and a draw of the others.

SMILES	HIF-2a inh	KKLEB tox	LMP1 NFkB inh	CF NFkB inh	Peg3 promoter	Shn3 3UTR inh	CF NFkB inh conf
Brc1ccc2ncnc(NCc3ccco3)c2c1	-18	-8	27	54*	-40	41	58*
Cc1ccnc(NC(=O)CSc2cc(=O)n(C)c3ccccc23)c1	-264	-26	-74	88*	70*	9	52*
COc1ccc(OC)c(S(=O)(=O)NCC(c2ccco2)S(=O)(=O)c2ccccc2)c1 (stereo unspecified)	2	12	-10	50*	4	-31	24
CC(=O)Nc1ccc(C(=O)OCC(=O)NCc2ccc3c(c2)OCO3)cc1	7	-10	4	16	-4	10	/
CC(=O)C(C(C)=O)C(c1ccccc1)c1nc2ccccc2[nH]c1=O (stereo unspecified)	11	3	15	6	14	5	/
CCOc1ccc(CCNC(=O)CCNC(=O)c2ccccc2Cl)cc1OCC	15	3	0	-3	11	21	/
COc1cccc(-c2ccc3ncnc(NCc4cccc(C)c4)c3c2)c1	24	-8	13	69*	19	9	62*
O=C(CC(=O)NC1CCCCC1)N/N=C/c1cccc2ccccc12	9	5	3	15	1	18	/
Cc1ccc(C2CC2C(=O)NNC(=S)Nc2ccc(Cl)cc2)cc1 (stereo unspecified)	26	12	1	4	27	6	/
Cc1ccc(S(=O)(=O)Oc2ccc(/C=N/NC(=O)c3nn(C)cc3[N+](=O)[O-])cc2)cc1	1	-34	-7	51*	-50	5	-57
Nc1nc2c(ncn2[C@@H]2O[C@H](CNC(=O)[C@H](N)Cc3ccccc3)[C@@H](O)[C@H]2O)c(=O)[nH]1	5	2	/	-8	11	-6	/
Oc1ccc(Br)cc1-c1nc2cnccn2c1NC1CCCC1	21	-26	-8	80*	12	32	90*
c1cc(-c2nnc3sc(C4CCCCC4)nn23)ccn1	19	-16	9	51*	6	-3	64*
CC(=O)Oc1ccc(-c2ccc(C(=O)OCC(=O)N(C)CC(=O)Nc3ccccc3Cl)cc2)cc1	13	-44	-14	52*	5	21	36
COc1cccc(-c2sc3ccccc3c2-c2ccc(OCCN3CCCC3)cc2)c1	-5	-28	-5	54*	100*	48	31
COCCNC(=O)c1cc2c(=O)n3cccc(C)c3nc2n(Cc2ccncc2)c1=N	10	-2	1	14	11	22	/
CC1C(=O)N(Cc2cn(Cc3ccco3)nn2)CCS(=O)(=O)N1Cc1ccc(-c2ccccc2C(F)(F)F)cc1 (stereo unspecified)	-16	-23	/	66*	18	11	52*
CC(OC(=O)C1CCCC1)C(=O)Nc1ccc(S(N)(=O)=O)cc1 (stereo unspecified)	14	2	-4	-29	16	-71	/
COc1ccc(NC(=O)Nc2cccc3c2O[C@H](CN(C)Cc2ccc(-c4ccccc4)cc2)[C@@H](C)CN([C@H](C)CO)C3=O)cc1	-11	-32	0	59*	94*	17	-9
O=c1c(Cc2c(F)cccc2Cl)c(O)ccn1C1CCCCCC1	15	-10	-1	21	-10	-11	/
COc1ccc(-c2nc3c4c(ncn3n2)-c2ccccc2CC42CCCC2)cc1	19	-1	2	2	-18	-23	/
COc1ccc(OC)c(-c2cc(C(=O)Nc3ccccc3C(N)=O)c3ccccc3n2)c1	13	-19	/	80*	54*	18	24
COc1cccc(NC(=S)NC(=O)/C=C/c2ccc(F)cc2)c1	-3	-4	-3	-4	8	-8	/
Cc1ccccc1N/C(SCc1ccc(Cl)cc1)=C(/C#N)C(=O)NCc1ccco1	15	4	6	12	17	7	/
Cc1ccc(S(=O)(=O)CCC(=O)c2ccc(F)cc2)cc1	15	-44	-4	85*	32	73	26
COc1ccc(CN(C(=O)CSc2nnc(-c3c[nH]c4ccccc34)o2)c2ccc(F)cc2)cc1OC	-176	-8	36	63*	107*	80	68*
O=C(O)c1ccccc1C(=O)NCC(O)COc1ccc(Cl)cc1 (stereo unspecified)	-11	2	-6	-1	-3	/	/
